This is part of a sample that, as a whole, favours compounds with a hit. Of some 83,000 tested, about 20% had one in any assay.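 Testing used 96-well plates and a 48-hour single-concentration exposure. Example: -40 means 40% of the starting cells died.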 Unmarked numbers belong to inactive results. The calls were made as follows: active = growth percent below 10; inactive = the rest.

This assay deals with KM12 colon. As to the kind of experiment: NCI-60 one-dose screen, 48 h (100 = growth as untreated, 0 = no growth, -100 = all killed). As to conditions: 10 µM unless noted.
As for `CNc1ncc2cc(-c3ccc(-c4ncccc4F)cc3Cl)c(=O)n(CC3OCC(N)CO3)c2n1` (stereo not drawn), the growth is 95.7%.
For `C#C[C@]1(O)CC[C@H]2[C@@H]3CC=C4c5sc(-c6ccc7c(c6)OCO7)nc5CC[C@]4(C)[C@H]3CC[C@@]21C` the value was 14%; for `C=CCn1c(SCC(=O)Nc2ccc(C(=O)/C=C/c3ccc(C)cc3)cc2)nnc1-c1c[nH]c2ccccc12`, 96.6%.

Values taken from PubChem BioAssay (NCI).
